In all, about 69,000 compounds went through this assay and about 8,600 (12%) showed an effect of 50% or more. Only a selection was taken, and strong results are over-represented in it overall.

This assay deals with Plasmodium berghei. Nature of the assay: Screen against P. berghei liver stage (PbLuc), transformed with Luciferase, at 10uM. Type of assay: functional, HepG2. The following applies: tested at 10 uM.
`CCn1cc(C(=O)NCCc2nc(-c3ccc(C)cc3)n[nH]2)c(C)n1`: the INHIBITION was 12.8%.
To `NC(=O)N1CC[C@H](O)[C@@H]1Cc1ccccc1` belongs 46.9%; to `Cn1c(C(=O)NC(Cc2ccsc2)c2cccnc2)cc(=O)n(C)c1=O` (configuration not stated), -12.3%.
The figure for `Cc1ccc([C@]2(O)CC[C@H]3CN(Cc4ccccc4F)C[C@H]32)nc1` is -18.2%; for `CN(C)Cc1csc(-c2nccn2CCc2cccnc2)c1` it is 59.1%; for `CCSc1ncc(CN2CCN(c3ccc(C#N)cc3)C(=O)C2)cn1` it is 3.73%.
To `N#Cc1cccc(CN(CCO)Cc2ccsc2)c1` belongs 33.4%.
For the molecule `NC(=O)N1CCCN(CCc2nc(-c3cccc(Cl)c3)no2)CC1`, the INHIBITION is 2.22%.
The figure for `O=C(c1ccno1)N1CCO[C@@H]2CC(COCc3ccccn3)C[C@H]21` (some centres not stated) is 8.6%.
The figure for `Cc1nc(CN)cc(NCc2ccccc2-n2cncn2)n1` is 33.7%; for `Cc1cnn(CCC(=O)N2CCCC(c3noc(C)n3)C2)c1` (configuration not stated) it is -4.16%.
To `CCOc1ccc(C(=O)N(C)C)cc1NC(=O)c1ccsc1` belongs -20.7%; to `Cn1cc(C(=O)N2CCCC(Cc3nccs3)C2)cn1` (configuration not stated), 20.2%.
Consider `Cc1nnnn1CCC(=O)N1CCC2(CCC(=O)N(CC3CC3)C2)CC1`, for which the INHIBITION is given as 8.38%.
To `CC(C)N(C)Cc1cncc2c1CCN(C(=O)c1ccc[nH]1)C2` belongs 29%; to `Cn1nccc1CN1CCCC(COc2ccccc2F)C1` (configuration not stated), 17.4%.
To `COCC1CN(c2ncccn2)Cc2cnn(CC3CC3)c21` (configuration not stated) belongs 84.2%; to `O=C(CN1CCN(CC(O)C2CC2)CC1)NCc1ccccc1` (configuration not stated), -24.6%.
To `COCCC(=O)N1CCn2c(COCC3CC3)cnc2C1C` (configuration not stated) belongs 51.2%; to `Cc1oncc1C(=O)NCc1cc(=O)n2c(n1)CN(CC(C)C)CCC2`, 38.3%.
For `CC(Cc1c(F)cccc1F)NC(=O)NCc1ncnn1C` (configuration not stated), the INHIBITION is listed as 51.4%.
The figure for `COc1cc2cc(C(=O)NCCC(=O)O)n(C)c2c(OC)c1OC` is 11%; for `CC1(c2cc[nH]n2)CCN(C(=O)c2ccc(Cl)cc2)CC1` it is -2.09%; for `CC(C)(C)NC(=O)C1(Cc2ccccc2-c2ccncc2)CCOCC1` it is 17.1%.
To `CN(CC(=O)NC1CC1)S(=O)(=O)c1ccc(F)cc1Cl` belongs -26.8%; to `CCCc1nn(Cc2csc(C(C)C)n2)c(=O)o1`, 29.4%; to `Cc1cc2c(N3CCC(N(C)CCc4cnn(C)c4)CC3)ncnc2s1`, 51.2%.
The figure for `O=C(NCCCn1nc2ccccn2c1=O)NCCC1CCC1` is 37.9%; for `Cn1cccc1C(=O)N1CCCCC12CC(=O)N(c1cccnc1)C2` (configuration not stated) it is -80.2%; for `Cc1c(C(C)Nc2ncnc3sccc23)cnn1C` (configuration not stated) it is 55.5%.
Take `COc1ncccc1CN1CCc2[nH]nc(C(=O)N3CCCC3C)c2C1` (configuration not stated): the INHIBITION is -12.2%.
To `CCC1c2ccccc2CCN1CCNS(C)(=O)=O` (configuration not stated) belongs 18%; to `Cc1ccc(-c2nc3cc(S(=O)(=O)N4CCCC4)ccc3n2C)o1`, 14.1%.
For the molecule `O=C(NCCOc1ncc(Cl)cc1Cl)c1ccncc1`, the INHIBITION worked out at 39.5%.
To `CNc1ncc(CN(C)c2nccc(CCC(F)(F)F)n2)cn1` belongs 43.1%; to `O=C(NC1CCS(=O)(=O)C1)N1CCN(c2cnccn2)CC1` (configuration not stated), 33%.
To `CC(C)(C)c1nc(CN2CCN(C(=O)c3cnccn3)CC2)cs1` belongs 20.8%.
The figure for `c1ncn(CC2CN(Cc3nc(C4CC4)no3)CCO2)n1` (configuration not stated) is -7.31%; for `CN(C)S(=O)(=O)N1CCN(c2cc(-n3cccc3)ncn2)CC1` it is 14.4%; for `Cc1ccc(F)c(S(=O)(=O)Nc2cn(C)cc(Br)c2=O)c1` it is 8.53%.
Turning to `CN1CCN(Cc2cccnc2)C2(CCN(Cc3ccoc3)C2)C1=O` (configuration not stated), the INHIBITION turned out to be -24.9%.
The figure for `O=S(=O)(NCc1ccnc(-n2ccnc2)c1)c1cncc(Cl)c1` is 15.2%; for `COCCN(C)c1ccc(NCc2cccnc2)nc1` it is 15.1%.
The figure for `Cc1ccc(CN2C[C@@H]3COC[C@H](C(=O)N4CCCCO4)[C@@H]3C2)o1` is 14.8%.
As for `CCN(CC)Cc1ccc(C(=O)N2CCCC2Cn2cccn2)o1` (configuration not stated), the INHIBITION is given as 4.05%.
As for `COCCN1CCc2ncnc(NC3CC3)c2CC1`, the INHIBITION turned out to be -31.1%.
To `Cc1ccn2ncc(C(=O)N3CCCC(n4nc(C)nc4C)C3)c2n1` (configuration not stated) belongs 11.5%.
The figure for `Cc1cccc(N2CC(c3nnc(N)s3)CC2=O)c1` (configuration not stated) is 35%.
Turning to `O=C(NCc1ccon1)c1c(F)cc(Br)cc1F`, the INHIBITION is -7.83%.
To `Cc1cc(CCC(=O)NCc2nccn2C)ccc1Br` belongs 46.1%; to `Cc1oncc1C(=O)N1CC[C@H]2C[C@H](c3ccncn3)O[C@@H]2C1`, 11.3%.
To `O=C(NCc1cccc(Cl)c1)C1=NOC2(CCNC2)C1` (configuration not stated) belongs 21.5%; to `Cc1cc(-c2cnc(NCc3ccc4c(c3)OCO4)nc2C(C)C)on1`, 90.5%; to `O=C(CN1C[C@@H]2CC[C@H]1CN(Cc1ccccn1)C2)Nc1ccccc1`, 43.7%.
To `CC(C)N(CCO)C(=O)C1CCC(=O)N(CCc2ccc(Cl)cc2)C1` (configuration not stated) belongs 26.6%; to `Cc1cccc(NCc2nn(C)c(=O)[nH]2)c1`, 59.8%.
For `CCn1nc(C)c(CCNC(=O)C2CCCN(CC(N)=O)C2)c1C` (configuration not stated), the INHIBITION was 18.8%.
To `COc1ccc(N2CCN(C(=O)COc3nccc(C)n3)CC2)cc1` belongs 36.8%; to `O=C(c1ccc(F)cc1)N1CCN2C[C@H](OCc3cccnc3)C[C@H]2C1`, 82.3%; to `O=C(CCn1c(=O)oc2ccccc21)NCC(O)c1ccc(F)c(F)c1` (configuration not stated), -12.5%.
The figure for `Cc1c[nH]nc1C1CCCN1Cc1nccn1C` (configuration not stated) is 18.4%; for `Cc1cc(C)n(Cc2ccc(-c3noc(C(=O)NC[C@@H](C)O)n3)cc2)n1` it is -4.28%; for `CC(C)(C)c1n[nH]cc1CNC1CCC(C(F)(F)F)CC1` (configuration not stated) it is -32.6%.
To `C[C@H](c1ccc(F)cc1)n1c(C2CCC2)n[nH]c1=O` belongs -6.59%; to `Cc1nc(N)sc1C(=O)N1Cc2ccccc2OC2(CCOCC2)C1`, 61.7%.
`COCC1c2c(cnn2C)CCN1C(=O)c1cc(C)on1` (configuration not stated): the INHIBITION turned out to be 38.5%.
The figure for `CC(C)N1[C@H](Cn2cccn2)C[C@@H]2CN(Cc3ccoc3)CC[C@@H]21` is 57.9%.
To `Cc1nc(C)n(CC2CCCN(CCCOc3ccc(F)cc3)C2)n1` (configuration not stated) belongs 40.2%.
Regarding `NCc1cc(-c2ccccc2)n2nccc2n1`, the INHIBITION is reported as 41.2%.
To `Cc1ccc(CNc2ccccc2-n2ccc(C)n2)nc1` belongs 40.5%.
To `O=C(NCc1cccc(-n2cncn2)c1)NCC(C1CC1)C1CC1` belongs 50.2%; to `Cc1cc2n(n1)CC(CNC1CCN(Cc3ccccc3C)CC1)CN2` (configuration not stated), 16.6%.
To `COc1cccc(Cl)c1C(C(=O)O)N1CCC(Cn2cccn2)CC1` (configuration not stated) belongs -47%; to `COc1cc(C)ccc1OCc1nc(C(=O)N2CCCNC(=O)C2)co1`, 63.8%.
Consider `Cc1cccc(CN2C(=O)OCC2CO)c1F` (configuration not stated), for which the INHIBITION was -21.8%.
To `CN(C)S(=O)(=O)N1CCC(c2ccncc2)CC1` belongs -33.4%; to `O=C(NCc1cnn2cccnc12)c1cccc(CC2CCNCC2)c1`, 77.7%.
The figure for `COCCN1CCOCC12CCN(c1ccc(C#N)cc1)CC2` is 49.7%; for `CN1CCC(c2nnc3ccc(C(=O)NC4CCCC4)cn23)C1` (configuration not stated) it is -1.26%; for `Cc1cc(NCCc2nc(C)cs2)nc(-c2cccnc2)n1` it is -25.1%.
The figure for `CCN(CC(=O)NC(C)C)S(=O)(=O)N1CCCC(C)C1` (configuration not stated) is -13.4%; for `Cc1cc(N(C)C)nc(N2CCn3c(C)nnc3C2)n1` it is 51.1%.
As to `Cc1cnc(N)c(C(=O)C2CCN(C(=O)c3cnc(C)nc3C)CC2)c1`, the INHIBITION was -2.11%.
The figure for `Cc1cc2ccccc2n1CC(=O)NCC(=O)N1CCOCC1` is 8.41%; for `O=C(CCOc1ccccc1F)N1CCCC1Cn1cccn1` (configuration not stated) it is 29.2%; for `COc1ccnc(N2CCC(OCCN3CCCCC3)C2)n1` (configuration not stated) it is 42.4%.
To `Cc1cc(C)n(CC2CCN(CC(O)Cn3cccn3)CC2)n1` (configuration not stated) belongs -12.2%.
The figure for `COc1c(C(=O)N2CCNC(=O)C2)cnc2c1c(C)nn2C` is -25.1%; for `CCc1[nH]c2c(CNc3cc(C)nc(NC)n3)cc(C)cc2c1C` it is 87.9%.
On to `OC[C@H]1CCN(Cc2ccc3ccccc3n2)C[C@@H]1O`, for which the INHIBITION was 2.25%.
The figure for `CC(=O)NCC(=O)N1CCN(Cc2ccncc2)c2ncccc2C1` is 76.5%; for `O=C(NCCc1ccccn1)c1n[nH]c2c1CCC2` it is -15.9%.
To `CN1CC2(CCN(CCOCCO)CC2)CC(c2ccccc2)C1=O` (configuration not stated) belongs 73.4%.
In the case of `NC(=O)Cn1c(CO)cnc1SCc1ccccc1Cl`, the INHIBITION was -4.01%.
Turning to `CSCC(C)(O)CNc1cccc(F)c1C(C)=O` (configuration not stated), the INHIBITION was determined as 21.8%.
With `Cc1nc2c(C#N)cnn2c(C)c1CCC(=O)N(C)C(C)C(C)C` (configuration not stated), the INHIBITION is 62.8%.
The figure for `CCOCCNc1nc(-c2ccncc2)nc2c1CCNCC2` is -86.4%; for `Cc1noc([C@@H]2C[C@H]3CN(Cc4ccc5c(c4)OCO5)C[C@H]3O2)n1` it is 42.1%; for `CN1CCOC(CNCc2csc(C3CCCC3)n2)C1` (configuration not stated) it is 45.1%.
As for `CC(C)Nc1ncnc2c1CCN(C(=O)CCc1ccccc1)CC2`, the INHIBITION is recorded as 61.4%.
To `Cn1ccnc1CN1CCC2(CCCN2c2ncccn2)CC1` belongs 21.7%.
For the molecule `Cc1ccc(C(=O)NCC(O)c2cnn(C)c2)c(Br)c1` (configuration not stated), the INHIBITION is given as 29.7%.
The figure for `CC(C)c1nc(CN(C)C2CCN(CCNS(C)(=O)=O)C2)no1` (configuration not stated) is 53.3%; for `CC(Cn1ccnc1)NC(=O)N1CCN(Cc2cccnc2)CC1` (configuration not stated) it is 31.8%; for `CC(NC(=O)CCc1cccs1)c1nnc2n1CCCCC2` (configuration not stated) it is -29.1%.
To `COc1ccc(O[C@H]2COCCN(C(=O)c3ccno3)C2)cc1` belongs -11.1%; to `COc1ccc(CN2C[C@@H]3OCCN(c4ncccn4)[C@@H]3C2)cc1`, 32.4%.

The values are drawn from ChEMBL document CHEMBL4513216, “Probing the Open Global Health Chemical Diversity Library for Multistage-Active Starting Points for Next-Generation Antimalarials” (ACS Infect Dis, 2020).
